Drawing on the supplement of paper PMC10849652, this text covers log2 fold change for 14 targets.

Targets with a hit are over-represented here; the source holds about 8,800 in all. About 0.5% of all pairs of compound and target were hits. Values without a mark were called inactive.

Holding throughout (test): log2 fold change, soluble protein after heating vs DMSO (PISA); higher = thermal stabilisation; K562 lysate, 10 uM; active = over 0.2 and 3.5 SD of the protein, either way, in both replicates (recomputed)
Compound in test [1]: Cc1sc2c(c1C)C(c1ccc(Cl)cc1)=N[C@@H](CC(=O)OC(C)(C)C)c1nnc(C)n1-2
The essentials:
(§1)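 The values are log-two fold changes in thermal stability compared with solvent controls and come from duplicates. They were obtained by TMTpro 16plex LC-MS/MS, with channel sums equalised, on the supernatant after 21,000xg for 90 min. That supernatant came from crude K562 extract at 1 mg/mL protein treated with 10 μM compound for 30 min, heated for 3 min across 48°C-58°C, pooled and brought to 0.5% NP-40 at 4°C.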

Compound in test [2]: c1ccc([C@@H]2C[C@H]2NC2CCNCC2)cc1
The essentials: as §1

Compound in test [3]: C1=CC=C(C=C1)[C@H](COC2=CC3=C(C=C2)NC(=O)N3)NC(=O)C4=CC=CN(C4=O)CC5=CC(=C(C=C5)F)F
The essentials:
as §1

Compound in test [4]: CC1=C(SC2=C1C(=N[C@H](C3=NN=C(N32)C)CC(=O)N)C4=CC=C(C=C4)Cl)C
The essentials:
as §1

Compound in test [5]: CC1=C2C(=CC=C1)N=C(N(C2=O)C3=CC=CC=C3C)CN4C=NC5=C(N=CN=C54)N
The essentials: as §1

Sequence of UniProt P49754 (P49754 whole entry, looked up): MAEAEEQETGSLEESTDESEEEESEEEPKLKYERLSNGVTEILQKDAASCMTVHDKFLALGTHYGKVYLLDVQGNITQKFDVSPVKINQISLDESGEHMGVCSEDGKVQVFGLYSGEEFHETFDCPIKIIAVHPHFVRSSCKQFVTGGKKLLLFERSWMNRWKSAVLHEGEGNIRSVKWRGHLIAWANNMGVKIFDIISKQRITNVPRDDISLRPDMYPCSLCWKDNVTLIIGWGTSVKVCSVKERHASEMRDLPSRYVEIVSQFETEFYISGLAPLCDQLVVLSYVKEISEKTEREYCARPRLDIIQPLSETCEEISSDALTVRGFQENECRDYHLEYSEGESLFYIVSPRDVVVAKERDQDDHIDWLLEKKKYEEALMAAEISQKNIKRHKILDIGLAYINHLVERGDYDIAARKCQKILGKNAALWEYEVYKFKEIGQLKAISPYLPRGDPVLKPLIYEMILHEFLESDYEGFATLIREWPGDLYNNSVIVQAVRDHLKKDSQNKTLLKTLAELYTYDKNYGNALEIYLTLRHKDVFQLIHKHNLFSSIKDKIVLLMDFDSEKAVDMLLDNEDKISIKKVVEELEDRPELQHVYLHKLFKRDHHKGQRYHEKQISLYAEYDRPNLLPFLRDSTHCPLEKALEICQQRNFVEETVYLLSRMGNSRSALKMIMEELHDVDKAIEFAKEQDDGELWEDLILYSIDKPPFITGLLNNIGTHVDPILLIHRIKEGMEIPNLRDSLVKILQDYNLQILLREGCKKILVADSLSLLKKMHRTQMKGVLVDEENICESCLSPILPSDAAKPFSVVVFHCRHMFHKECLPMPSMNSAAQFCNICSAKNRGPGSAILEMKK
Sequence of UniProt Q9NUA8 (Q9NUA8 whole entry, looked up): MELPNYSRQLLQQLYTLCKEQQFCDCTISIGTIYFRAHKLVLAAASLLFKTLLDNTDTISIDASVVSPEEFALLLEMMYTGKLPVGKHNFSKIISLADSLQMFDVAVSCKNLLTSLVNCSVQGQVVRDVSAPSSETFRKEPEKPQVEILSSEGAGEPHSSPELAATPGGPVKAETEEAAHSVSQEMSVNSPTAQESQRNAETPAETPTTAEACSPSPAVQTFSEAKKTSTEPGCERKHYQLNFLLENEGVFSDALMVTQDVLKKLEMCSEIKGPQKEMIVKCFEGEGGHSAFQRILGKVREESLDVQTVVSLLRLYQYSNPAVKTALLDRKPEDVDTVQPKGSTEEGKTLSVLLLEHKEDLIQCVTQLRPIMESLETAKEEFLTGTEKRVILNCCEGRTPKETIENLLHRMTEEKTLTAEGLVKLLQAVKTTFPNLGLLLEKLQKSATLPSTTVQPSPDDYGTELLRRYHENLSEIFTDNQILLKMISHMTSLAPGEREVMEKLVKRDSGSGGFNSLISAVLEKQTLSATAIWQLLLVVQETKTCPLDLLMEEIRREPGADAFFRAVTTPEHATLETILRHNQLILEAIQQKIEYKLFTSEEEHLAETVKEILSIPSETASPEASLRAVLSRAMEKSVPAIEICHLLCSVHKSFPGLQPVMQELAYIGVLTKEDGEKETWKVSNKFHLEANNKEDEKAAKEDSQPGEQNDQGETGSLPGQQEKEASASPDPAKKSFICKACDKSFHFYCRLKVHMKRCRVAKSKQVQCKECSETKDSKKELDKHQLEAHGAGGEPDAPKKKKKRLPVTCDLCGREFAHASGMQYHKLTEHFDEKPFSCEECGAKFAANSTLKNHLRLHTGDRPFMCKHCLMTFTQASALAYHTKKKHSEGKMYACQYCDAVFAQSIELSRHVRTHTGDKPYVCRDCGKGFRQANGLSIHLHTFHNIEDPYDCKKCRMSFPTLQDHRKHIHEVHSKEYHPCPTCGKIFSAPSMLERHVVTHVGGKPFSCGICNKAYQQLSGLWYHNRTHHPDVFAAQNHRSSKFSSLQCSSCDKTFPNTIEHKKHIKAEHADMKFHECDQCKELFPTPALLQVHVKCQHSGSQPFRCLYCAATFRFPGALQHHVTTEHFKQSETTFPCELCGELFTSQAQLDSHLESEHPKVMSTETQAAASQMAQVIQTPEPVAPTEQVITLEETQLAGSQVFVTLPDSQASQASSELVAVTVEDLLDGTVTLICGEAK
Sequence of UniProt P42768 (P42768 whole entry, looked up): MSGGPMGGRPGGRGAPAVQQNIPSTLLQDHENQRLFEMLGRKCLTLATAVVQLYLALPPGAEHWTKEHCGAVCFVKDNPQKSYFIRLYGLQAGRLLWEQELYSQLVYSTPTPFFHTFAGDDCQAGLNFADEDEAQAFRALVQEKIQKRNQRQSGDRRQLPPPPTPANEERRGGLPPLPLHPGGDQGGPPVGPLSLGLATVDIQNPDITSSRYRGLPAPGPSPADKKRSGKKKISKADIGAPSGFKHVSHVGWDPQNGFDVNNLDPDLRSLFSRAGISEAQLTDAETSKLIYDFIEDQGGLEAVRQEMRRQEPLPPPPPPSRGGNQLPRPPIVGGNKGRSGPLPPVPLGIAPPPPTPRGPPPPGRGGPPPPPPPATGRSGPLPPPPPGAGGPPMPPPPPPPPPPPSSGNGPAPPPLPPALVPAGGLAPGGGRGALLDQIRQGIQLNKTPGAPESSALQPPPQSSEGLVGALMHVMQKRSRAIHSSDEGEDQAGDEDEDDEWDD
Sequence of UniProt Q8IUH5 (Q8IUH5 whole entry, looked up): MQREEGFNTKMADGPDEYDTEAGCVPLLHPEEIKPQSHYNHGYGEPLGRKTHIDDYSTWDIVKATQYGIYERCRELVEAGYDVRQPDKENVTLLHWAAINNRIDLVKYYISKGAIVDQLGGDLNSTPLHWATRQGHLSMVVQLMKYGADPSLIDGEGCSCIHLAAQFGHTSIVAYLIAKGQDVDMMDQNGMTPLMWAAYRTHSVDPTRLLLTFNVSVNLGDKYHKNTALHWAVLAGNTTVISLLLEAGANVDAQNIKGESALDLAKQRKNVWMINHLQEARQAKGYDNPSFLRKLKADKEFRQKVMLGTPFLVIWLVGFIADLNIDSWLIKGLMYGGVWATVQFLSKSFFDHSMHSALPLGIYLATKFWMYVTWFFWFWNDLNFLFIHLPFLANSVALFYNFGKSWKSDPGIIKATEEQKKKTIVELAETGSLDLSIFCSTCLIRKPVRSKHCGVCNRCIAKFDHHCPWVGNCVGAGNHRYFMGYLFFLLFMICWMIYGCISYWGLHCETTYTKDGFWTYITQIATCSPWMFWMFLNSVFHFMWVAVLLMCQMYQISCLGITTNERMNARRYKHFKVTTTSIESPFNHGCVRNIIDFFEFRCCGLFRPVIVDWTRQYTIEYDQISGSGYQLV
Sequence of UniProt O14980 (O14980 whole entry, looked up): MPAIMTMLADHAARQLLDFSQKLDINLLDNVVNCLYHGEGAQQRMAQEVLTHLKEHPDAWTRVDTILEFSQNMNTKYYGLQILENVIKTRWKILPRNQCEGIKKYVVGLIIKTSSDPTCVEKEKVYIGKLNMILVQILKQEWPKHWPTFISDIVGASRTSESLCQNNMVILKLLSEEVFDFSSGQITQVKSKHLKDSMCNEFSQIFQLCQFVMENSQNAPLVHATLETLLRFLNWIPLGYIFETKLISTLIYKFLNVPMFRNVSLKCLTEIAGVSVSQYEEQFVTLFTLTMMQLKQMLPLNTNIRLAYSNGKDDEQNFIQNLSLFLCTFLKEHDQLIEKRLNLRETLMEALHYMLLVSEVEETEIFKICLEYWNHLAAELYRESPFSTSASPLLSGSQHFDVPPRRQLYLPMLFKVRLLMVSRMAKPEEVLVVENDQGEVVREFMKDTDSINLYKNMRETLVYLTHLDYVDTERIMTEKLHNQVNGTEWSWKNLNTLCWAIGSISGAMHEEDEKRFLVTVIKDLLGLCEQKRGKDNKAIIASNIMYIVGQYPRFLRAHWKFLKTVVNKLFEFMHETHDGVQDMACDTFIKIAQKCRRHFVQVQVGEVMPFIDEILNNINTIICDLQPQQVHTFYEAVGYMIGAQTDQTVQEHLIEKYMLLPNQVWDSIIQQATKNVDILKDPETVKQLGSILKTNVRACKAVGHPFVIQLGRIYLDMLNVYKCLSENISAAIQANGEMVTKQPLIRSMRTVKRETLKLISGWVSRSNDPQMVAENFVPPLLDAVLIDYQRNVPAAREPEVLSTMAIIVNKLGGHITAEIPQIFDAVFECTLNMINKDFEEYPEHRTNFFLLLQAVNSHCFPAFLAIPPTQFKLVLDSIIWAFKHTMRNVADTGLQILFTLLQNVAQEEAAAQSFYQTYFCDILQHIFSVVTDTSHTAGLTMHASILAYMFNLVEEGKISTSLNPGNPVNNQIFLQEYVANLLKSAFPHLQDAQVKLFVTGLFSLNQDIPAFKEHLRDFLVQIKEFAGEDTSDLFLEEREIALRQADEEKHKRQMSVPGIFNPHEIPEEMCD
Sequence of UniProt Q9BZI7 (Q9BZI7 whole entry, looked up): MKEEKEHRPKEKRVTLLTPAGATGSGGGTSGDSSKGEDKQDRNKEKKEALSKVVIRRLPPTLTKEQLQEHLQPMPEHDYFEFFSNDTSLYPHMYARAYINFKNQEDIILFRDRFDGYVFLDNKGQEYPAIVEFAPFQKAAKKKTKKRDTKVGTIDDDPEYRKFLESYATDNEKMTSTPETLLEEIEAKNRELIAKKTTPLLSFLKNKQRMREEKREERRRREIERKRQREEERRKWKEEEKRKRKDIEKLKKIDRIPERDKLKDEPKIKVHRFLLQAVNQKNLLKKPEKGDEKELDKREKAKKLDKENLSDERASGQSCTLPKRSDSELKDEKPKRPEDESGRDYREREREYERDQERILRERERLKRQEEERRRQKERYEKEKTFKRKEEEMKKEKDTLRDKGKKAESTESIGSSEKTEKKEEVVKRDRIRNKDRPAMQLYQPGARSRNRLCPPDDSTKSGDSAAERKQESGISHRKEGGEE
Sequence of UniProt P58557 (P58557 whole entry, looked up): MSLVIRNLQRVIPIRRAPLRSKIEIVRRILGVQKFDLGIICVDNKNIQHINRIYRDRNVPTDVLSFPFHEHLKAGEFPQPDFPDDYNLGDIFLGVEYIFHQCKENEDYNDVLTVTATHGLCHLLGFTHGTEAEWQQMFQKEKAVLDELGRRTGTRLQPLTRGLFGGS

Consider WAC isoform 5 (UniProt Q9BTA9), for which the log2 fold change in test [1] is -0.232.
As to UNC13A (UniProt Q9UPW8), the log2 fold change in test [2] was -0.966.
Consider WSB1 (UniProt Q9Y6I7), for which the log2 fold change in test [1] was 0.036; in test [2], -0.036.
As for UPF3B (UniProt Q9BZI7), the log2 fold change in test [3] was 0.031; in test [4], -0.008; in test [5], -0.043; in test [1], 0.022; in test [2], -0.097.
Regarding ZKSCAN8 (UniProt Q15776), the log2 fold change in test [5] is -0.065; in test [1] it was -0.026.
In the case of WAS (UniProt P42768), the log2 fold change is 0.003 in test [3], -0.006 in test [4], -0.095 in test [1] and 0.053 in test [2].
XPO1 (UniProt O14980): the log2 fold change in test [3] is -0.024; in test [4], 0.023; in test [5], 0.012; in test [1] it was 0.008; in test [2], 0.023.
On to ZBTB40 (UniProt Q9NUA8), for which the log2 fold change was -0.06 in test [5], -0.004 in test [1] and -0.432 (active) in test [2].
Regarding ZNF845 (UniProt Q96IR2), the log2 fold change in test [3] was -0.239; in test [4], 0.048; in test [5], 0.114; in test [1] it was -0.058; in test [2], 0.083.
In the case of YBEY (UniProt P58557), the log2 fold change in test [5] is 0.046; in test [1] it was -0.016.
Turning to VASN (UniProt Q6EMK4), the log2 fold change in test [1] was -0.017.
Regarding ZSCAN21 (UniProt Q9Y5A6), the log2 fold change in test [2] is -0.074.
For the target VPS41 (UniProt P49754), the log2 fold change in test [3] was -0.046; in test [4], 0.005; in test [5] it was -0.016; in test [1], 0.067; in test [2] it was 0.13.
Consider ZDHHC17 (UniProt Q8IUH5), for which the values for the log2 fold change in test [5], in test [1] and in test [2] were 0.057, -0.181 and -0.578, respectively.
